# According to PubChem BioAssay AID1273 (Columbia University Molecular Screening Center, 2008):
# Among all 130,000 compounds or so, about 1,200 (0.92%) were called active.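 Rule for the calls: active = inhibition above the mean plus 3 SD, with well images judged a real hit on visual review (cut at about 60% in these data, passing the limit was not always enough); inconclusive = inhibition over the cutoff but images rejected on review; inactive = inhibition not above the cutoff.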 Shown is part of a subset that was picked to be rich in actives.
# Experiment: insulin gene promoter suppression in islet cells – imaging, TRM-6 cells (human fetal islet line), eGFP reporter, cell count, primary screen (AID 1273;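 for normalized cell count: cells exposed to compound for 48 h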)
# Details: at 2 µM, reporter expression induced with tamoxifen; inhibition: stronger effect = higher value; normalized cell count: measured here: cell count, toxicity
Structure (SMILES),inhibition,normalized cell count
Cc1ccccc1NC(=O)c1nn(-c2ccc(F)c(F)c2)ccc1=O,25% (inactive),93.8%
Cc1cnc(NC(=O)C2CCCC2)s1,20.5% (inactive),280%
Cc1ccc(C(=O)Cn2cccn2)cc1,-62.5% (inactive),90.7%
Cc1ccc2nc(Nc3ncc4c(n3)CC(C)(C)CC4=O)nc(C)c2c1,-25% (inactive),96.8%
O=C(NCC1CCCO1)C(C(=O)c1ccccc1)n1cc(Cl)ccc1=O (stereo not drawn),-40% (inactive),104%
CN1C(=O)C(CC(=O)Nc2ccccc2)S/C1=N/c1nccs1 (stereo not drawn),-107% (inactive),120%
CCN(CC)CCNC(=O)c1sc2ncn(CC(=O)Nc3ccc(C)c(Cl)c3)c(=O)c2c1C,-14.3% (inactive),89.6%
COC(=O)Cn1c(=NC(=O)c2cc(OC)c(OC)c(OC)c2)sc2cc(OC)ccc21,-14.3% (inactive),101%
COc1ccc(N2CCN(C3CC(=O)N(c4ccc5c(c4)OCCO5)C3=O)CC2)cc1 (stereo not drawn),91.7% (active),78.3%
COC(=O)Cn1c2ccc(C)cc2c2nc(C)sc21,85.7% (active),32.4%
O=c1c([N+](=O)[O-])cccn1Cc1ccc(F)cc1Cl,73.3% (active),83.1%
S=C(Nc1ccc2c(c1)OCO2)N1CCCC1,-79% (inactive),73.4%
Cc1cccc(Cn2c(N3CCN(c4ccccc4)CC3)nc3c2c(=O)n(C)c(=O)n3C)c1,-28.1% (inactive),82.7%
O=C1CCC(C(=O)Nc2ccc(OC(F)F)cc2)N1 (stereo not drawn),72.7% (active),73.3%
Cc1ccc(OC(=O)CCC(=O)Nc2ccc(Br)cc2)cc1,-66.7% (inactive),102%
COC(=O)C1=C(C)N(c2ccc(Br)cc2)C(=O)/C1=C\c1ccco1,25.6% (inactive),98.3%
CC1CCN(CCC(=O)Nc2ccccc2)CC1,78.6% (active),39.9%
C/C(=C\C(=O)c1ccccc1)Nc1cccc(O)c1,-33.3% (inactive),193%
Cc1cc([N+](=O)[O-])ccc1NC(=O)c1ccc(NC(=O)C(C)C)cc1,30% (inactive),120%
CN(C)CCNC(CC(=O)Nc1ccc(Cl)c(Cl)c1)C(=O)O (stereo not drawn),44.2% (inactive),104%
COc1ccc(C(=O)N2CCC(C(=O)Nc3ccc(C)cc3)CC2)cc1,33.3% (inactive),85.5%
CCCOc1ccc(NC(=O)C2CCCNC2=O)cc1 (stereo not drawn),5.71% (inactive),82.1%
C=CCC1(CC=C)CCCN1C(=O)CC1C(=O)NCCN1Cc1ccccc1OC (stereo not drawn),20% (inactive),91.1%

Structure (SMILES),inhibition,normalized cell count
Cc1cccc(NC(=O)COc2ccccc2C)n1,-406% (inactive),56.6%
C1CC1Cc1noc(CN2CCN(CC3CC3)CC2)n1,0% (inactive),97.5%
Cc1ccc(CNC(=O)C2CCCN2C(=O)NCc2ccccc2)cc1 (stereo not drawn),59% (inactive),73.5%
Cc1nn(-c2ccccc2)c(C)c1/C=C/C(=O)OC(C)C(N)=O (stereo not drawn),68.8% (active),181%
CN(CC(=O)NCCc1ccccn1)S(=O)(=O)c1ccc(Cl)cc1,-33.3% (inactive),83.8%
CC(Oc1ccc(Cl)cc1)C(=O)OCC(=O)Nc1ncc(Cl)cc1Cl (stereo not drawn),20% (inactive),100%
Cc1ccc(NC(=O)C2(N3CCC3=O)CCCCC2)cc1,-35.7% (inactive),133%
O=[N+]([O-])c1ccc(N2CCN(c3ccc(O)cc3)CC2)c(Cl)c1,86.7% (active),135%
CCCN(C(=O)CSc1nnnn1C)c1c(N)n(Cc2ccccc2)c(=O)[nH]c1=O,-90.9% (inactive),30.3%
Cc1cccc(C)c1NC(=O)C1(N(C(=O)c2ccccn2)c2ccc(O)cc2)CCCCC1,6.67% (inactive),38.5%
O=CN1CCN(C2CC(=O)N(c3ccc4c(c3)OCO4)C2=O)CC1 (stereo not drawn),20.9% (inactive),129%
Cc1ccc(-n2cc(CN(C)Cc3nccn3C)c(-c3cccc(C)c3)n2)cc1,41.7% (inactive),124%
O=C(COC(=O)c1ccc(O)cc1)Nc1nccs1,16.7% (inactive),74.1%
CCOC(=O)c1cc(C)sc1NC(=O)C1CCC1,87.5% (active),161%
CCC1(CC)NC(=O)N(Cc2nc3ccccc3s2)C1=O,-16.7% (inactive),127%
CCOc1ccc(CCNC(=O)CSc2cc(=O)n(C)c3ccc(Cl)cc23)cc1OCC,-11.8% (inactive),144%
Cc1ccc(S(=O)(=O)NC(=O)COc2ccccc2C)cc1,81.2% (active),150%
COc1cccc(N2CCN(C3CC(=O)N(c4ccc(Cl)cc4)C3=O)CC2)c1 (stereo not drawn),30.8% (inactive),118%
COCCNC(=O)COc1ccccc1C,20.8% (inactive),112%
CCCCOC(=O)Nc1nccs1,93.8% (active),53.2%
CN(C)c1nccc(NCc2ccccc2)c1C#N,40.5% (inactive),140%
CC(C)(C)SCCNC(=O)c1cccc([N+](=O)[O-])c1,-42.9% (inactive),85.5%
C#CCOCCOCCOCCNc1nc(N2CCN(C(=O)[C@H](C(C)C)n3cc(CCO)nn3)CC2)nc(N2CCN(C(=O)[C@H]([C@@H](C)CC)n3cc(CCCN=C(N)N)nn3)CC2)n1,70% (active),95.3%

Structure (SMILES),inhibition,normalized cell count
Cc1nc2ccccc2c(-c2ccccc2)c1C(=O)c1ccccc1,27.5% (inactive),64.5%
COc1ccc(Cn2nnc3c(=O)[nH]c(C4CCN(C(=O)c5ccccc5Cl)CC4)nc32)cc1,72.7% (active),34.3%
COCCNC(=O)NC(=O)COC(=O)C1(c2ccc(Cl)cc2)CC1,38.9% (inactive),75.1%
CC(=O)c1cnc(SCC(=O)O)nc1C,26.7% (inactive),105%
O=C(CCN1C(=O)c2ccncc2C1=O)Nc1cc(F)ccc1F,25% (inactive),92%
Fc1ccccc1N=C1Nc2cccc3cccc1c23,88.9% (active),172%
O=C(Nc1ccc(N2CCN(C(=O)C3CC3)CC2)cc1)c1cccs1,36.8% (inactive),132%
CCCCCN1CC(O)=C(c2nc(-c3ccc(Cl)cc3)cs2)C1=N,81.1% (active),67.1%
N/C(=N\OC(=O)/C=C/c1ccccc1)c1ccc(Br)cc1,14.3% (inactive),133%
COc1cc(C(=O)N[C@@H](C)C(=O)NCc2ccco2)cc(OC)c1OC,33.3% (inactive),166%
Cc1ccc(SCC(=O)Nc2ccc3c(c2)OCCO3)cc1,20.6% (inactive),137%
O=C(NNc1cc(Cl)ccc1Cl)c1cccnc1Cl,11.1% (inactive),114%
O=C(CSc1ccsc1[N+](=O)[O-])N1CCCCC1,-33.3% (inactive),80.7%
COc1cc(C(=O)NCc2ccc(-n3cccc3)cc2)cc(OC)c1OC,46.1% (inactive),69%
COC(=O)C1=C(C)N(C)C(=S)NC1c1cc(OC)ccc1OC (stereo not drawn),23.1% (inactive),118%
O=C(CSc1nnc(-c2cccs2)n1Cc1ccco1)c1ccc2c(c1)OCO2,17.6% (inactive),96.9%
C/C(=C\C(=O)c1cccnc1)Nc1ccc(C)c(C)c1,85.7% (active),74%
CCOC(=O)Cc1ncccc1C(=O)Nc1ccc(OC(F)(F)F)cc1,0% (inactive),62.2%
CC(C(=O)NC1CCCC1)N(c1ccc(Oc2ccccc2)cc1)S(C)(=O)=O (stereo not drawn),-15.8% (inactive),67.6%
C=CCSc1nc2ccccc2[nH]1,81.8% (active),184%
CCOC12CC(C)(C)CC(C)(CC3=C1C(=O)CC(C)(C)C3)C2 (stereo not drawn),73.7% (active),4.89%
CCCCn1nc(C(=O)Nc2ccc(S(=O)(=O)Nc3ncccn3)cc2)c2ccccc2c1=O,25% (inactive),158%
CCc1ccc(/C=C2\SC(N3CCOCC3)=NC2=O)cc1,16.7% (inactive),199%

Structure (SMILES),inhibition,normalized cell count
Cc1cccc(C)c1NC(=S)N(Cc1cccnc1)Cc1ccccc1Cl,-60% (inactive),73.3%
Cc1c(Nc2nc3ccccc3nc2NS(=O)(=O)c2cccs2)c(=O)n(-c2ccccc2)n1C,75% (active),38.1%
Cc1cc(NC(=O)CN2C(=O)NC(CCc3ccccc3)C2=O)no1 (stereo not drawn),60% (inactive),76%
CCCCn1c(CN2CCN(CCO)CC2)nc2ccccc21,-68.6% (inactive),100%
Nc1cccc(CCc2nc3ccccc3[nH]2)c1,17.2% (inactive),146%
COc1ccc2oc(=O)c(C(=O)N3CCCC3)cc2c1,44.4% (inactive),107%
Cc1ccccc1N1C(=O)C(Oc2ccc(Cl)cc2)C1CNCC1CCCO1 (stereo not drawn),-11.8% (inactive),94.4%
CS(=O)(=O)N1CCc2cc(C(=O)Nc3ccccc3)ccc21,43.6% (inactive),103%
Cc1nn(CC#N)c(=O)n1N(C)c1ncc(C(F)(F)F)cc1Cl,30% (inactive),84.4%
Cc1cccc(N(C(=O)Cc2cccs2)C(C(=O)NC2CCCC2)c2ccsc2)c1 (stereo not drawn),-23.3% (inactive),119%
Cc1ccsc1CNn1cnnc1SCc1ccccc1F,86.5% (active),28.9%
COc1cccc(NC(=O)CS(=O)(=O)c2cn(CC(=O)N3CCOCC3)c3ccccc23)c1,-16.7% (inactive),88.8%
COc1ccc(OC)c(Cc2nnc(CCC(=O)NC3CCCC3)o2)c1,11.1% (inactive),95.3%
CSCC(NS(=O)(=O)c1ccc(C)cc1)C(=O)O (stereo not drawn),-387% (inactive),83.3%
COc1ccccc1N(C)S(=O)(=O)c1ccc(Cl)c(C(=O)N2CCC(C(N)=O)CC2)c1,18.2% (inactive),83.5%
Cc1nn2c3cc(N4CCOCC4)ccc3nc2c2ccccc12,-63.5% (inactive),79.7%
Cc1cccc(NC(=O)CN2C(=O)c3ccccc3C2=O)c1C,-28.6% (inactive),79%
Cc1nn(-c2ccccc2)c(Cl)c1/C=C/C(=O)c1ccc(O)cc1,-70.4% (inactive),111%
NC(=O)c1ccc(CN2CCC(Cc3ccccc3)CC2)cc1,-347% (inactive),40.1%
CC(O)c1cccc(NC(=O)Cc2cccc3ccccc23)c1 (stereo not drawn),-38.9% (inactive),41%
